Reference: PubChem BioAssay (Tox21)
Results filed as inconclusive are left out. Calls of active or inactive are those of the source. Unless noted, the call rests on the fitted dose curve.

Tests used:
[1] = Nuclear factor erythroid 2-related factor 2/antioxidant responsive element (Nrf2/ARE) small molecule agonists: qHTS cell viability counter screen in human keratinocytes (AID 1919968; active means well fitted curve in the direction sought with a large enough effect in the repeat runs; an effect the other way counts as inactive or inconclusive; further: nearly all actives have a fitted effect of over 55% in size)
Procedure, shortened: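 KeratinoSens HaCaT cells, 1,500/well, preincubated 5 h, then exposed to compounds in DMSO for 23 h at 37 C/5% CO2. Viability read as CellTiter-Fluor fluorescence after 1 h, in the same wells as the ARE-luciferase read.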

[2] = Nuclear factor erythroid 2-related factor 2/antioxidant responsive element (Nrf2/ARE) small molecule agonists: luciferase reporter gene qHTS assay in human keratinocytes (AID 1919969); further: nearly all actives have a fitted effect of over 35% in size
[3] = target: Gonadotropin-releasing hormone receptor (Homo sapiens) (UniProt P30968); assay: Human gonadotropin-releasing hormone receptor (GnRHR) small molecule agonists, calcium flux assay in GnRHR-HEK293 cells (AID 1920063); further: nearly all actives have a fitted effect of over 35% in size
Procedure, shortened: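 HEK293 cells stably expressing human GnRHR were dye-loaded for 1 h at 37 C. Compound was added in agonist mode and fluorescence (Ex/Em 480/540) recorded kinetically for 3 min. Fifteen concentrations, triplicates.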

[4] = target: KiSS-1 receptor (Homo sapiens) (UniProt Q969F8); assay: Human kisspeptin (KISS1R) small molecule agonists, calcium flux assay in KISS1R-HEK293 cells (AID 1920064; active means well fitted curve in the direction sought with a large enough effect in the repeat runs; an effect the other way counts as inactive or inconclusive)
Procedure, shortened: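 HEK293 cells stably expressing human KISS1R were loaded with calcium dye for 1 h at 37 C, then given compound; fluorescence (Ex/Em 480/540) was read kinetically for 3 min. Fifteen concentrations, triplicate.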

[5] = G protein-coupled receptor (GPCR) small molecule agonists, calcium flux assay: HEK293 wild type cell line counter screen (AID 1920065)
Procedure, shortened: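 Wild-type HEK293 cells plated 18 h, loaded with calcium dye 1 h at 37 C, then compounds added in agonist mode (ATP as positive control). Kinetic fluorescence Ex/Em 480/540 recorded 3 min at 1 sec intervals; 15 concentrations, triplicate.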

[6] = p53 small molecule agonists, cell-based qHTS assay with human liver microsomes (AID 1963577)
Procedure, shortened: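 Cells carrying a p53-responsive bla reporter were rested 5 h (37 C, 5% CO2) before compound transfer. Human liver microsomes plus NADPH, 0.5 mg/mL final apiece, supplied metabolism during the 16 h 37 C exposure.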

[7] = p53 small molecule agonists, cell-based qHTS assay with rat liver microsomes (AID 1963578)
Procedure, shortened: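 Fluorescence from a beta-lactamase reporter under a p53 response element was measured after cells had been incubated 16 h at 37 C with test compound and rat liver microsomes plus NADPH (0.5 mg/mL final each).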

[8] = p53 small molecule agonists, cell-based qHTS assay with human liver microsomes: qHTS cell viability counter screen (AID 1963579); further: nearly all actives have a fitted effect of over 45% in size
Procedure, shortened: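 Seed p53RE-bla cells at 4,000 per well; incubate 5 h at 37 C; add compound, human liver microsomes and NADPH; incubate 16 h at 37 C; add CellTiter-Glo; after 30 min at room temperature, read luminescence.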

[9] = p53 small molecule agonists, cell-based qHTS assay with rat liver microsomes: qHTS cell viability counter screen (AID 1963580); further: nearly all actives have a fitted effect of over 45% in size
Procedure, shortened: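 Viability is assessed in parallel with the p53 reporter read: HCT-116 p53RE-bla cells receive compounds plus rat microsomes and NADPH (0.5 mg/mL final apiece), incubate 16 h at 37 C, and then CellTiter-Glo luminescence is recorded.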

[10] = p53 small molecule agonists, cell-based qHTS assay: qHTS cell viability counter screen (AID 1963581); further: nearly all actives have a fitted effect of over 45% in size
Procedure, shortened: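 p53RE-bla HCT-116 cells, compounds added 5 h after plating and incubated 16 h at 37 C. Cytotoxicity measured in the same wells as intracellular ATP by CellTiter-Glo luminescence after 30 min at room temperature.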

[11] = p53 small molecule agonists, cell-based qHTS assay (AID 1963582; active means well fitted activation curve with a large enough effect in the signal ratio in the repeat runs, not every such curve was filed as active; the % refers to the signal ratio)
Procedure, shortened: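 p53RE-bla reporter cells, compounds added in DMSO after 5 h plating, incubated 16 h at 37 C. Beta-lactamase read via 2 h room-temperature LiveBLAzer B/G FRET substrate, fluorescence intensity.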

[12] = target: 5-hydroxytryptamine receptor 2A (Homo sapiens) (UniProt P28223); assay: 5-hydroxytryptamine receptor 2A (HTR2A) small molecule antagonists, cell-based qHTS assay (AID 1963586); further: nearly all actives have a fitted effect of over 45% in size
Procedure, shortened: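 Antagonist-mode intracellular calcium assay: DOI (4 nM) added after 5 min compound pre-incubation at room temperature to dye-loaded HTR2A-CHO cells. Fluorescence followed for 3 min, sampled every second.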

[13] = target: 5-hydroxytryptamine receptor 2A (Homo sapiens) (UniProt P28223); assay: 5-hydroxytryptamine receptor 2A (HTR2A) small molecule agonists, cell-based qHTS assay (AID 1963587); further: nearly all actives have a fitted effect of over 30% in size
Procedure, shortened: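 CHO cells stably expressing human HTR2A, plated 18 h, loaded with calcium dye 1 h at 37 C. Agonist mode: compounds added and intracellular calcium fluorescence recorded kinetically for 2 min at 1 sec intervals.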

[14] = target: Muscarinic acetylcholine receptor M1 (Homo sapiens) (UniProt P11229); assay: Cholinergic receptor muscarinic 1 (CHRM1) small molecule antagonists, cell-based qHTS assay (AID 1963588); further: nearly all actives have a fitted effect of over 40% in size
Procedure, shortened: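 CHRM1-CHO calcium-flux assay, antagonist mode. Cells were seeded 18 h, dye-loaded 1 h at 37 C and given compound for 5 min at RT, then acetylcholine was added at 50nM. FDSS fluorescence was read 3 min; 15 concentrations, three runs.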

[15] = target: Muscarinic acetylcholine receptor M1 (Homo sapiens) (UniProt P11229); assay: Cholinergic receptor muscarinic 1 (CHRM1) small molecule agonists, cell-based qHTS assay (AID 1963589); further: nearly all actives have a fitted effect of over 35% in size
Procedure, shortened: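 CHO cells stably expressing human CHRM1 were loaded with calcium dye for 1 h at 37 C, then compound was added in agonist mode. Intracellular calcium fluorescence was followed kinetically at 1 s intervals. Fifteen concentrations were tested in three independent runs.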

[16] = cAMP Responsive Elements (CRE) small molecule antagonists, cell-based qHTS assay (AID 1963591; active means well fitted inhibition curve with a large enough effect in the signal ratio in the repeat runs, not every such curve was filed as active; the % refers to the signal ratio)
Procedure, shortened: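 CRE-bla HEK293T cells plated 18 h, then given compound plus NKH477 at 0.25 uM final for 3 h at 37C. Beta-lactamase reporter read with LiveBLAzer B/G FRET substrate after 2 h at room temperature.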

[17] = target: Beta-2 adrenergic receptor (Homo sapiens) (UniProt P07550); assay: Adrenergic beta2 receptor (ADRB2) small molecule antagonists, cell-based qHTS assay (AID 1963592); further: series mostly up to about 92 µM; nearly all actives have a fitted effect of over 50% in size
Procedure, shortened: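 Cells (CHO, stable ADRB2 overexpression) incubated 18-20hr at 37C; compounds added from DMSO; agonist mix (1nM isoproterenol, 100uM IBMX, 25uM Ro-20-1724) added; 0.5hr RT; d2-cAMP and anti-cAMP-cryptate added; 1hr RT; 665/615 nm read.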

[18] = target: D(2) dopamine receptor (Homo sapiens) (UniProt P14416); assay: Dopamine D2 receptor (DRD2) small molecule agonists, cell-based qHTS assay (AID 1963594); further: nearly all actives have a fitted effect of over 35% in size
Procedure, shortened: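 HEK293 cells stably expressing human DRD2, pre-treated with PDE inhibitor Ro20-1724 (0.1 mM final) and compound 10 min at room temperature, then stimulated with NKH477 (200nM […]) for 30 min. cAMP read by HTRF (665/620 nm).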

[19] = target: D(2) dopamine receptor (Homo sapiens) (UniProt P14416); assay: Dopamine D2 receptor (DRD2) small molecule antagonists, cell-based qHTS assay (AID 1963595; active means well fitted inhibition curve with a large enough effect in the signal ratio in the repeat runs, with a control signal flat; the % refers to the signal ratio)
Procedure, shortened: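 HEK293 cells stably expressing DRD2 were preincubated with 0.1 mM Ro20-1724, then with compound for 10 min at room temperature. Cells were stimulated with 200 nM NKH477 plus 12 nM quinpirole for 30 min, and cAMP was read by HTRF.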

[20] = cAMP Responsive Elements (CRE) small molecule agonists, cell-based qHTS assay (AID 1963590)
Procedure, shortened: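 CRE-bla HEK 293T cells, 2,000/well in DMEM with 10% dialyzed FBS and 25 mM HEPES, pre-incubated 18 h at 37 C, then exposed to compound 3 h at 37 C. Beta-lactamase reporter read with LiveBLAzer B/G FRET substrate after 2 h at room temperature.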
On the % scale 0 is the no-effect control and ±100 the full control effect.

Chain of Muscarinic acetylcholine receptor M1 (Homo sapiens) (P11229 whole entry, looked up): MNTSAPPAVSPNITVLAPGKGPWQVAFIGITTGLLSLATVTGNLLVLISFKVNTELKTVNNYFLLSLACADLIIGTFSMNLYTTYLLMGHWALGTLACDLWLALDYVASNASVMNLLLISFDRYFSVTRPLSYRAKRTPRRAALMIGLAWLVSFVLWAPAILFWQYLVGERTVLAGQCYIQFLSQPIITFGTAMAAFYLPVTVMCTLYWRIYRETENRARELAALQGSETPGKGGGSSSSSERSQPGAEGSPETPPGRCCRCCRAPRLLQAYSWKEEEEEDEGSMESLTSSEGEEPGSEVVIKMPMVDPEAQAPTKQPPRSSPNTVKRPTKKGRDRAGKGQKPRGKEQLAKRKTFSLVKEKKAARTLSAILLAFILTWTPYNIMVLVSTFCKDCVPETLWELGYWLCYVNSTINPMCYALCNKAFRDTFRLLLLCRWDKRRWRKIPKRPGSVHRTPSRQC
Chain of Beta-2 adrenergic receptor (Homo sapiens) (P07550 whole entry, looked up): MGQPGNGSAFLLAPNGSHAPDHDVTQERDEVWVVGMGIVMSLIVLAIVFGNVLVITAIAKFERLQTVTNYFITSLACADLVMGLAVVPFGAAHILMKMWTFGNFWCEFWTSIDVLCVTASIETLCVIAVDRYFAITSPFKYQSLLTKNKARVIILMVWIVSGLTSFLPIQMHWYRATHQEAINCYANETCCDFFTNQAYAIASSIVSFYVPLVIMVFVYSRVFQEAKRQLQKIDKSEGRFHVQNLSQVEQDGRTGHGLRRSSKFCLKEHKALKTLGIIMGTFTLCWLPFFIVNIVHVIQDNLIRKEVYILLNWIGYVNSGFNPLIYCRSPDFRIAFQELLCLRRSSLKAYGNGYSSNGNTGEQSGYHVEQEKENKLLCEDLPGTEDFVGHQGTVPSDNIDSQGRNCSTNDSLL
Chain of KiSS-1 receptor (Homo sapiens) (Q969F8 whole entry, looked up): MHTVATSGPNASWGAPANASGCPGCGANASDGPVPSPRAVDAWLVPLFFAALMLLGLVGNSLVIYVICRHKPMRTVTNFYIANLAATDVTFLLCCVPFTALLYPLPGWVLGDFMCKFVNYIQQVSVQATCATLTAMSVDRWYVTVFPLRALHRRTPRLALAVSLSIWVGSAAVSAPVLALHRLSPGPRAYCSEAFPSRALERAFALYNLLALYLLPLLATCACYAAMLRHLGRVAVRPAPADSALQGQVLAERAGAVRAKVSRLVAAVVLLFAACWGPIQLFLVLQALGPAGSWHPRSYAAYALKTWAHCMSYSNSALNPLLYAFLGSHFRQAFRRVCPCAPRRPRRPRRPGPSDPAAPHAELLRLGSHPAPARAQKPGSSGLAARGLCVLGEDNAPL
Chain of Gonadotropin-releasing hormone receptor (Homo sapiens) (P30968 whole entry, looked up): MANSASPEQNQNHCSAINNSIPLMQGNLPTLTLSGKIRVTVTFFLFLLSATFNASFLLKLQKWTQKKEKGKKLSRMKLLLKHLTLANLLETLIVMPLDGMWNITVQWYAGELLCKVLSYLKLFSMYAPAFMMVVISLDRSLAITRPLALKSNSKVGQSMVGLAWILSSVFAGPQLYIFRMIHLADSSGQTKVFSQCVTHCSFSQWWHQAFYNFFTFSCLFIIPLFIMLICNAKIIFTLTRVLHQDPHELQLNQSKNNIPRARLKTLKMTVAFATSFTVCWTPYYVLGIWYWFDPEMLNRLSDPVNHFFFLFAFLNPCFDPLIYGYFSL
Chain of 5-hydroxytryptamine receptor 2A (Homo sapiens) (P28223 whole entry, looked up): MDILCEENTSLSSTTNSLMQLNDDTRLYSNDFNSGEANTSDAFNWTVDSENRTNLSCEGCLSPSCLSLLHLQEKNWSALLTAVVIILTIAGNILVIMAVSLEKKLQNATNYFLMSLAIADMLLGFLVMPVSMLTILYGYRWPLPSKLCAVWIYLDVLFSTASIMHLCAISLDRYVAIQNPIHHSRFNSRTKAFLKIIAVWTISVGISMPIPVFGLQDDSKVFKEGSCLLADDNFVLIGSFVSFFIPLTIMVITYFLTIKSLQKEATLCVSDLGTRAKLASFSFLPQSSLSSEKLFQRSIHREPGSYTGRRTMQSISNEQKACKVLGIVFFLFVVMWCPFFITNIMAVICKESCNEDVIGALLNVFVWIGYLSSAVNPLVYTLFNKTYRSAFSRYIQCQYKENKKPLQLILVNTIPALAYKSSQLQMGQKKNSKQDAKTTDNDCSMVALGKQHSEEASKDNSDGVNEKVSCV
Chain of D(2) dopamine receptor (Homo sapiens) (P14416 whole entry, looked up): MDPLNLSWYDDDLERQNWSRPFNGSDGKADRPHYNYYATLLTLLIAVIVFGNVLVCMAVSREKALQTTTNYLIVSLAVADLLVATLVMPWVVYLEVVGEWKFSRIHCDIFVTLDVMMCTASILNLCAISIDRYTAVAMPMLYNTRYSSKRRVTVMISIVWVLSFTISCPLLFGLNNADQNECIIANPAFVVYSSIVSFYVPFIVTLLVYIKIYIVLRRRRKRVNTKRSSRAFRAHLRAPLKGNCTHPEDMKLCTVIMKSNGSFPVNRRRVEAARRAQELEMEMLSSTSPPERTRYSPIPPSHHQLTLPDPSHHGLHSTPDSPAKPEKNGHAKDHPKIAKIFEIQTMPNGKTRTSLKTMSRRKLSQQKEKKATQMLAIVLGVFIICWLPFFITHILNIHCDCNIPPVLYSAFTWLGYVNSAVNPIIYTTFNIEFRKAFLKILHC

CCc1ccccc1CC
inactive: Potency [1] | Potency [2] | Potency [3] | Potency [4] | Potency [5] | Potency [6] | Potency [7] | Potency [8] | Potency [9] | Potency [10] | Potency [11] | Potency [12] | Potency [13] | Potency [14] | Potency [15] | activity change, negative = inhibition [16] 3.92% [at 18.9 µM] | activity change, negative = inhibition [17] -5.37% [at 19 µM] | Potency [18] | Potency [19]

c1ccc2[nH]cnc2c1
inactive: Potency [1] | Potency [2] | Potency [3] | Potency [4] | Potency [5] | Potency [6] | Potency [7] | Potency [8] | Potency [9] | Potency [10] | Potency [11] | Potency [12] | Potency [13] | Potency [14] | Potency [15] | Potency [20] | Potency [17] | Potency [18] | Potency [19]

Oc1cccc(O)c1
inactive: Potency [1] | Potency [2] | Potency [3] | Potency [4] | Potency [5] | Potency [6] | Potency [7] | Potency [8] | Potency [9] | Potency [10] | Potency [11] | Potency [12] | Potency [13] | Potency [14] | Potency [15] | Potency [16] | Potency [17] | Potency [18] | Potency [19]
